# From the OligoGym collection
# What was measured:
# Test in all cases: pooled miR-30 sensor sort-seq; sequence = guide strand
# Conditions in all cases: shRNA
# KCNK6 = target: KCNK6
# KCNRG = target: KCNRG
# KHDRBS3 = target: KHDRBS3
# KIF25 = target: KIF25
# KIF26A = target: KIF26A
# KIF2C = target: KIF2C
# KIR2DL5B = target: KIR2DL5B
# KPRP = target: KPRP
# KRT86 = target: KRT86
# L1TD1 = target: L1TD1
# LASP1 = target: LASP1
# LCN1 = target: LCN1
# LASS1 = target: LASS1
# LARP1B = target: LARP1B
# LCE2C = target: LCE2C
# Further: reference of the scale not given here.
sequence,measurement,setting,value
TTAGCAAGCACGACCCGCCCCA,sensor-assay potency score (higher = more potent),KCNK6,-0.345
TCTGGTATGATGATAGTCTCTG,sensor-assay potency score (higher = more potent),KCNRG,0.569
TAGAAACATACCTGACTCCAGT,sensor-assay potency score (higher = more potent),KCNRG,-0.214
TAGTCCACTCTTCTTGCCCGTA,sensor-assay potency score (higher = more potent),KHDRBS3,-0.553
TAACACAAACATTGTACCCATC,sensor-assay potency score (higher = more potent),KIF25,-0.837
TAATTCCTAAGTCACTCTGTGG,sensor-assay potency score (higher = more potent),KIF25,-1.49
TCGCTTGAGCTCCACCAGCTTC,sensor-assay potency score (higher = more potent),KIF26A,-1.81
TCAAACTCATCATTGATGCTGC,sensor-assay potency score (higher = more potent),KIF26A,0.23
TGTGCTGCTTCTACCTTGCTGG,sensor-assay potency score (higher = more potent),KIF26A,-0.279
TTCAAAGATTGTCTGTACCAGT,sensor-assay potency score (higher = more potent),KIF2C,-0.672
TAGAGTCACCGTAATTATCAGG,sensor-assay potency score (higher = more potent),KIF25,-1.12
ATTATTGTAAACTTCCACTATG,sensor-assay potency score (higher = more potent),KIF25,-0.786
TTTGTCTGCTAGCCTGCTCTTC,sensor-assay potency score (higher = more potent),KIF2C,-1.15
TTCTGTTTCCATTTGAATCAAC,sensor-assay potency score (higher = more potent),KIF2C,-0.604
TACTGGTAGACGTGCAGCGTGA,sensor-assay potency score (higher = more potent),KIF26A,-1.25
TTGATCATCAGAGTCCTCCCTG,sensor-assay potency score (higher = more potent),KIR2DL5B,0.731
TTGGAGTTGACGGATCTCCGTT,sensor-assay potency score (higher = more potent),KIF2C,-0.171
TTTGTCTGTGTGAAAACGCAGT,sensor-assay potency score (higher = more potent),KIR2DL5B,-0.271
TAGCTTGTCGAGAAGCAGGGCA,sensor-assay potency score (higher = more potent),KIF26A,-0.503
TATCTGTTGGAGGTGCCTTGGG,sensor-assay potency score (higher = more potent),KIR2DL5B,-0.788
TGAACCTGTAGACAACTTCATT,sensor-assay potency score (higher = more potent),KIF2C,-1.25
TATGTGTCTTGCCACTTCCTGT,sensor-assay potency score (higher = more potent),KIF2C,-0.789
ATAACACAAACATTGTACCCAT,sensor-assay potency score (higher = more potent),KIF25,0.237
TAACACAGACACATATTCTGTG,sensor-assay potency score (higher = more potent),KIF2C,0.393
TTTCTTGGCCAATTCTTGCTTA,sensor-assay potency score (higher = more potent),KIF2C,0.0812
TCATCGATCTCGTACACCTTGA,sensor-assay potency score (higher = more potent),KIF26A,-0.779
ACAAACATTGTACCCATCCAAG,sensor-assay potency score (higher = more potent),KIF25,-1.74
TTGTCCTTGGTCTTGGAGGCGG,sensor-assay potency score (higher = more potent),KIF26A,-1.26
ATCTCGTACACCTTGATCTCGA,sensor-assay potency score (higher = more potent),KIF26A,-0.604
TTTTGTTGTAGAGCTCAGGGAC,sensor-assay potency score (higher = more potent),KIR2DL5B,0.231
TTGCTGTATGATCTCCTTGAGC,sensor-assay potency score (higher = more potent),KIF2C,-1.21
TTATTGTAAACTTCCACTATGG,sensor-assay potency score (higher = more potent),KIF25,-0.569
TATAGCTCTTTCCGCTGCCCGT,sensor-assay potency score (higher = more potent),KIF25,-1.1
TTGCTCTTCCATCTCCTCGCTG,sensor-assay potency score (higher = more potent),KIF2C,-0.535
TCGAAGGCAAACATCTTGGGAA,sensor-assay potency score (higher = more potent),KIF26A,0.12
AACTACTTGAAGAGTTTCCTGT,sensor-assay potency score (higher = more potent),KIR2DL5B,0.126
TTGTAAACTTCCACTATGGAGA,sensor-assay potency score (higher = more potent),KIF25,-0.609
TAACTTCGCATCGCCTCCGAGG,sensor-assay potency score (higher = more potent),KIF25,-1.63
TTCTCCAAGTTCACAGTCCTTA,sensor-assay potency score (higher = more potent),KIF2C,-0.384
TACACCTTGATCTCGAACGGCT,sensor-assay potency score (higher = more potent),KIF26A,-0.449
AGAATCACCAGTAACTTCGCAT,sensor-assay potency score (higher = more potent),KIF25,-0.565
ACAAGCAGTGGGTCACTCGGGT,sensor-assay potency score (higher = more potent),KIR2DL5B,-0.672
TTCTTGGGGGACTTGAGGCTGC,sensor-assay potency score (higher = more potent),KIF26A,-0.669
AACCTCTGTCCGTCCATCCTTG,sensor-assay potency score (higher = more potent),KIF25,-0.841
TTCTTTTTGTTGGAGCAGCAGC,sensor-assay potency score (higher = more potent),KIR2DL5B,-0.965
TTGAGCTCCACCAGCTTCGTGT,sensor-assay potency score (higher = more potent),KIF26A,-0.457
TGGTCTTAGACTGACATTGAGC,sensor-assay potency score (higher = more potent),KPRP,-1.69
AATCTCAACAGGACACCTCTGT,sensor-assay potency score (higher = more potent),KPRP,0.644
ACGGGTGACAATGTCATCGTAC,sensor-assay potency score (higher = more potent),KRT86,-0.601
TTTGATCTTCTAGACTGTCTAT,sensor-assay potency score (higher = more potent),L1TD1,-0.16
TTGCAGTAGGGCTTCTTCTCGT,sensor-assay potency score (higher = more potent),LASP1,-0.401
TGGTCCTTCACGTGCGACCTGA,sensor-assay potency score (higher = more potent),LCN1,-1.44
TAGAAGAGAAACTTCCAAGCGC,sensor-assay potency score (higher = more potent),LASS1,0.296
TTGAAGTAAATGTTGAGCTTGG,sensor-assay potency score (higher = more potent),LASS1,0.853
TAAATGTGTTTTTTCGTCCTAT,sensor-assay potency score (higher = more potent),LARP1B,0.39
TATAGCGTAGCGTAGATGGAGT,sensor-assay potency score (higher = more potent),LASS1,-0.396
TACGCTGAAACCTTTGCCCTTG,sensor-assay potency score (higher = more potent),LASP1,0.0341
TAGCGTAGCGTAGATGGAGTGG,sensor-assay potency score (higher = more potent),LASS1,-0.207
TTCAGTGTCATCTTGCAGGTCT,sensor-assay potency score (higher = more potent),LASP1,0.744
CACAGCAAGAAGAGACTGCAGG,sensor-assay potency score (higher = more potent),LCE2C,-2.53
